LANA-H2A inh = blocks KSHV LANA binding to histone H2A/H2B. inhibition, % (test concentration not listed). 320,000 tested, 0.6% active. Q9QR71. cell-free LANA-H2A/H2B peptide, fluorescence polarization; in the data active = inhibition mostly above about 10%, no sharp cut-off; inactive = mostly below about 6.7%
Target sequence (Q9QR71 whole entry, looked up): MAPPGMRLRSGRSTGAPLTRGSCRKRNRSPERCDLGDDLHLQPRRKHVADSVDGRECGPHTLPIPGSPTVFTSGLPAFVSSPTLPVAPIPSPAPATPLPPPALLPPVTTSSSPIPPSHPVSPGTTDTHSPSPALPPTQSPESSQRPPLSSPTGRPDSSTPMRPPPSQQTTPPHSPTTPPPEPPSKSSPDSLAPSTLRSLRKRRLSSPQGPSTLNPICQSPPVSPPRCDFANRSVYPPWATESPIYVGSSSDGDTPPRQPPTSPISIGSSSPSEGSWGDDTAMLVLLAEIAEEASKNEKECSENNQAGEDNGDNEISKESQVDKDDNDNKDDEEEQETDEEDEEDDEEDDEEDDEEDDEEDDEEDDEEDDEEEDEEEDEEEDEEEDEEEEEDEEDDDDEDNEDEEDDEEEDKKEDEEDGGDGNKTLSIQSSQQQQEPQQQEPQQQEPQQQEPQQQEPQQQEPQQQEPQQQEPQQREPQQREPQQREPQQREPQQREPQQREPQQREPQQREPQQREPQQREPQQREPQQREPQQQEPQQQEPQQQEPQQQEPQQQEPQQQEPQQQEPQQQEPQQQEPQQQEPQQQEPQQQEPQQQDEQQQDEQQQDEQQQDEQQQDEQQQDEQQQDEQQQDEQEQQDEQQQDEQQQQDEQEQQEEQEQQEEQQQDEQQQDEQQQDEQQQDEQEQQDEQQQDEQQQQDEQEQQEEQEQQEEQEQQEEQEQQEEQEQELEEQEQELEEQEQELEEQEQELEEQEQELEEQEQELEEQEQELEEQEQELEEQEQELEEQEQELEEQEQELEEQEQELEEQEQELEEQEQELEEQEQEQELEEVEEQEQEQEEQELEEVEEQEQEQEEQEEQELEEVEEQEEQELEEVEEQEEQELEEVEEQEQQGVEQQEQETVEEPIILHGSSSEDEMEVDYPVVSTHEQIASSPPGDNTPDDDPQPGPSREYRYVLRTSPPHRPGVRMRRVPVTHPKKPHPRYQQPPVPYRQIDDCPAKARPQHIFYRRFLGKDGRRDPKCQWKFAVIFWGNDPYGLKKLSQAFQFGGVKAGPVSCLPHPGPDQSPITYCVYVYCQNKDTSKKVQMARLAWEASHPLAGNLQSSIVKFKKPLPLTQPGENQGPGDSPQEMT
E coli Lon inh = inhibits E. coli Lon protease | P0A9M0 | purified E. coli Lon protease, fluorescence polarization | inhibition, % at 7.94 µM | 360,000 tested, 0.42% active | AID 602123; in the data active = inhibition above about 13%, passing the limit was not always enough;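 also: 0% = enzyme with probe and DMSO and 100% = no enzyme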
RTF Ca sens act = increases calcium sensitivity of human cardiac regulated thin filaments; P19429+P45379; IANBD-labeled TnC RTF fluorescence at EC20 calcium; 0% EC20 calcium, 100% full calcium; activation, % at 7.2 µM; 340,000 tested, 0.24% active;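 active = activation above the mean over all tested compounds plus 3 SD, cut at about 30% in these data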;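 also: rise in fluorescence read as greater calcium sensitivity of cardiac thin filaments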
Cardiac RTF inh = cardiac RTF calcium desensitization. P19429+P45379. IANBD-labeled cardiac RTF, Ca2+ fluorescence. inhibition, % at 7.15 µM. 340,000 tested, 0.12% active. AID 493244;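 active = inhibition above the mean inhibition of all tested compounds plus 3 SD, cut at about 17% in these data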;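 also: assay run at fixed EC70 calcium of 1.6 mM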
C-LANA FP = KSHV C-LANA DNA binding inhibition. MBP-C-LANA/FAM-LBS DNA binding, fluorescence polarization. inhibition, % at 9 µM. 340,000 tested, 0.078% active;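 active = highest replicate inhibition at or above 60% at 9 µM, even if other replicates fall short; inactive = all replicates below 60% inhibition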;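 also: 0% = neutral control wells and 100% = 4 µM acridine orange control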
Keap1 Nrf2 FP = Keap1-Nrf2 (human) interaction inhibition | inhibition, % at 9.4 µM | Q14145 | Keap1 Kelch-Nrf2 peptide fluorescence polarization, 1536-well | AID 504523 | 340,000 tested, 0.15% active; in the data active = inhibition above about 12%; inconclusive = no clear call, values can overlap the other calls; inactive = below about 7.3%;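 also: human Keap1 Kelch domain with fluorescein labeled Nrf2 9mer peptide probe; 0% = neutral control wells and 100% = peptide positive control; higher means more block of Keap1 binding to Nrf2 peptide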
E coli Lon conf = confirmation of E. coli Lon protease inhibitors. shares compounds with E coli Lon inh. purified E. coli Lon, fluorescence polarization. inhibition, % at 7.94 µM. 1,400 tested, 31% active; in the data active = inhibition above about 16%;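 also: 0% = enzyme with probe and DMSO and 100% = no enzyme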
An asterisk follows results filed as active; i = inactive; ? = inconclusive; . = no result given; + = active, no number. Shown are actives, neighbours in structure and some others; about 1.3% of the full set was active somewhere.

SMILES | LANA-H2A inh | E coli Lon inh | RTF Ca sens act | Cardiac RTF inh | C-LANA FP | Keap1 Nrf2 FP | E coli Lon conf
Cn1nc([N+](=O)[O-])c(C(C#N)c2ccccn2)c(Cl)c1=O (stereo unspecified) | 20 | 17* | 16 | -8 | 2 | 2 | 12
Cc1ccc(SCCC(=O)Nc2ccccc2C(=O)NC(C)C)cc1 | 2 | 69* | 0 | 7 | 0 | -2 | 15
Cc1ccc(NC(=O)COC(=O)c2ccc(Br)o2)cc1S(=O)(=O)N1CCCCC1 | 1 | 23* | -2 | -1 | 1 | 0 | 20*
CCOC(=O)c1ccc(NC(=S)N(CCN2CCCCCC2)Cc2cccs2)cc1 | 3 | -3 | -6 | 14 | 0 | -4 | .
O=C1NC(=O)C2(N1)C(=O)c1cccc3cccc2c13 (stereo unspecified) | . | + | . | . | . | . | +
Oc1ccccc1/C=N/c1c(-c2ccco2)nc2ccccn12 | -1 | 30* | 3 | -7 | 3 | 2 | 3
CCCc1cc(=O)n2nc(N3CCC(C(=O)N4CCN(c5cccc(OC)c5)CC4)CC3)sc2n1 | 1 | 24* | 0 | -5 | -1 | -3 | 1
O=C(Cc1ccc(F)cc1)Nc1c(C(=O)N2CCN(c3ncccn3)CC2)oc2ccccc12 | 1 | -1 | -8 | -7 | -1 | 2 | .
CCN(CC)c1ccc(S(=O)(=O)N2CCOCC2)cc1NC(=O)Cn1nc(C)c([N+](=O)[O-])c1C | 2 | -7 | -3 | 3 | 0 | -1 | .
C=CC[C@@H](CC(=O)N[C@@H](CO)Cc1ccccc1)C(=O)N[C@H](COC(=O)[C@@H](CC=C)CC(=O)OC(C)(C)C)Cc1c[nH]c2ccccc12 | -405 | 7 | -5 | -3 | 0 | 0 | .
CC1(C)Cc2c(sc(NC(=O)C(=O)N3CCN(CCO)CC3)c2C(N)=O)CO1 | -1 | 0 | 7 | -1 | 3 | -3 | .
Cc1ccccc1/C=C/c1cc[n+](C)cc1 | 3 | 3 | 4 | -12 | 1 | -2 | .
c1cc(CNc2ccc3c(c2)OCO3)ccn1 | -6 | 27* | 6 | -27 | 17 | 8 | 34*
c1cc2c3c(cccc3c1)C(N1CCCCC1)=N2 | -1 | 27* | -4 | -8 | 3 | 3 | 52*
O=c1c2cc([N+](=O)[O-])ccc2nc2n1CCCC2 | 6 | 19* | 0 | -5 | 0 | -1 | -6
CCN(C[C@H]1N[C@@](Cc2ccccc2)(C(=O)OC)[C@H]2C(=O)N(Cc3ccccc3)C(=O)[C@@H]12)S(=O)(=O)c1ccc(OC)cc1 | -3 | -8 | -1 | -17 | 0 | -2 | .
COc1ccccc1C(=O)Oc1ccc2c(c1)O/C(=C\c1ccncc1)C2=O | 8 | 28* | 35* | -55 | 6 | 2 | 49*
COc1ccc(C)cc1NC(=O)CSCc1cc(=O)n2c(C)csc2n1 | . | -9 | 1 | -6 | -1 | -3 | .
N#CCC(=O)N/N=C/c1ccc(OC2CSC2)cc1 | 0 | 25* | 0 | -7 | -1 | 1 | -39
CC1C2(C)OC(=N)C(C#N)(C(C)O2)C1(C#N)C#N (stereo unspecified) | 4 | 22* | 17 | -13 | 30 | 8 | 35*
CC1CCCCN1C(=O)Cn1nnc(-c2cccnc2)n1 (stereo unspecified) | 4 | 26* | 16 | -13 | 6 | 1 | 0
COc1ccc(/C=C/C(=O)OCC(=O)N2c3ccccc3CC2C)c(OC)c1 (stereo unspecified) | . | 14* | . | . | . | . | -4
O=C1C(=O)N(Cc2cccnc2)C(c2cccc([N+](=O)[O-])c2)/C1=C(/O)c1ccc2c(c1)OCO2 (stereo unspecified) | -2 | 8 | 1 | 1 | -2 | -2 | .
COc1cccc(OC)c1OCCCOc1c(OC)cccc1OC | 5 | 1 | -5 | 4 | 0 | -5 | .
COc1cc(NC(=O)C/C(C)=N/NC(=O)C2CCCCC2)c(OC)cc1Cl | 1 | 7 | 5 | -5 | 0 | -5 | .
SMILES | LANA-H2A inh | E coli Lon inh | RTF Ca sens act | Cardiac RTF inh | C-LANA FP | Keap1 Nrf2 FP | E coli Lon conf
Nc1ccc2c(O)cc(S(=O)(=O)O)cc2c1 | . | 137* | 58* | -63 | 51 | 0 | 3
O=C(CCC(=O)OCC(=O)c1ccc(C(F)(F)F)cc1)OCC(=O)c1ccc(C(F)(F)F)cc1 | 0 | 5 | . | . | . | . | .
CCOC(=O)c1cc(OC)c2cccc(CN3CCC(C)(C(=O)NCCOC)C3)c2c1 (stereo unspecified) | . | 97* | . | . | . | . | 46*
CCc1ccc(OCC(=O)NNC(=S)NC(=O)C2CCCCC2)c(Br)c1 | 2 | -1 | -4 | 0 | 1 | 2 | .
CC(/C=C1\SC(=S)N(CC(=O)O)C1=O)=C\c1ccccc1 | -2 | 4 | -3 | 5 | 2 | -8 | .
C[C@H](NC(=O)c1[nH]cnc1C(=O)N[C@@H](C)CO)c1ccccc1 | . | 3 | . | . | . | . | .
COc1ccc2c3c(cccc13)C(=O)CC2 | + | + | 715* | i | 163* | 164* | +
Cc1ccc(/C=N/NC(=O)c2nnn(-c3nonc3N)c2C(C)C)o1 | 4 | -12 | -1 | -9 | -1 | 4 | .
COc1ccc(OC)c(-c2csc(N(CC3CCCO3)C(=O)Cc3ccccc3)n2)c1 (stereo unspecified) | 1 | 4 | 0 | -10 | -1 | 4 | .
CC(=O)Nc1ccc(NC(=O)C(C)OC(=O)c2ccc(S(=O)(=O)N3CCCCC3)cc2)cc1 (stereo unspecified) | 0 | 67* | -3 | 3 | -2 | 4 | 5
CCOc1ccc(Nc2nc(NCC(=O)O)nc(N)c2[N+](=O)[O-])cc1 | 1 | 19* | -2 | -6 | 4 | 3 | -24
CCOC(=O)C1CCCN(C(=O)Cc2c(C(=O)O)[nH]c3ccccc23)C1 (stereo unspecified) | -1 | 24* | 1 | -8 | 1 | 1 | 21*
COc1ccc(Oc2nc(C)cc(C)c2S(=O)(=O)c2ccc(C)cc2)cc1 | -1 | 18* | 9 | 8 | -2 | -3 | -4
CCC(=O)Nc1nnc(C(C)(C)C)s1 | -3 | 18* | -5 | 1 | -1 | -7 | -10
CC(=O)c1c(C)oc2c1cc(NS(=O)(=O)c1ccc(C(=O)O)cc1)c1ccccc12 | -6 | 3 | -5 | 5 | 0 | 5 | .
CCN(C(=O)COC(=O)C(c1ccccc1)c1ccccc1)c1c(N)n(Cc2ccccc2)c(=O)[nH]c1=O | . | 25* | 9 | 0 | 1 | -6 | -2
Cc1cc(C(C)(C)C)oc1C(=O)N(CC(=O)NC1CCCC1)Cc1ccccc1Cl | 0 | 133* | -12 | -8 | 0 | -4 | 3
COC(=O)C1=C(C)NC(C)=C(C(=O)OCC2CCCO2)C1c1cccc(Cl)c1 (stereo unspecified) | 2 | 22* | -6 | -2 | -1 | 0 | -1
O=C(COc1ccccc1Br)Nc1ccc(S(=O)(=O)N2CCCC2)cc1 | -1 | 2 | -3 | 2 | 0 | 3 | .
Clc1ccc(/C=N/c2c(-c3ccco3)nc3ccccn23)cc1 | 5 | 26* | 8 | -10 | 4 | 2 | -4
